The results in this text go back to article PMC12820563, “FoxP3 forms a head-to-head dimer in vivo and stabilizes its multimerization on adjacent microsatellites”.

In all, about 16,000 sequences were measured (“rpm ratio (pull-down/input)”: median about 0.94, highest 2% from about 1.7 on). The sample as a whole holds a higher share of the highest values than the screen did.

The target of this assay is T1, MBP-FoxP1dN (Mus musculus, UniProt P58462 326-579).
T1 sequence: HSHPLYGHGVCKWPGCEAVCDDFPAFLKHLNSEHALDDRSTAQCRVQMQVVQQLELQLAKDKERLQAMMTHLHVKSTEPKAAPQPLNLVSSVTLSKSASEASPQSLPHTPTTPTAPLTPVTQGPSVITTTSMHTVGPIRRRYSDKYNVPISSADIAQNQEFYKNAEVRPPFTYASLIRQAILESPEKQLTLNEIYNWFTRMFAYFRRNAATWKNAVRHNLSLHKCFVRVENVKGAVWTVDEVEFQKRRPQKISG
Briefly: PD-seq (MBP pull-down with sequencing); 20 mM Tris-HCl pH 7.5, 100 mM NaCl, 1.5 mM MgCl2, 0.4 uM protein, 0.1 uM dsDNA library, 30 min, room temperature, amylose pull-down; high values mean tight binding. As to conditions: protein: recombinant; tags: His6-MBP; chain copies: 2; dsDNA, one strand shown. In a few lines:
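Mouse FoxP3 or FoxP1 fragment lacking the N-terminus, His6-MBP-tagged and expressed in E. coli, was incubated at 0.4 µM with 0.1 µM Klenow-filled degenerate double-stranded DNA library for 30 min at room temperature in Tris pH 7.5 buffer with NaCl and MgCl2. Complexes captured on amylose resin were washed three times and their DNA sequenced on Illumina. Binding is reads-per-million enrichment of pull-down over input, replicates pooled.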
On to “GATGATTGTTCTCCCAGCTGATGAATTATCTGTGTCGAGTAAACAAATTTTCCTAATCTTTCTGTTCAAGCGCCATCTAC”, for which the binding signal is 1.03 RPM ratio (pull-down/input).
On to “GATGATTGTTCTCCCAGCTGATGAATTTTCATCCTCGAGTAAACAAATTTTCCTAATCTTTCTGTTCAAGCGCCATCTAC”, for which the binding signal is 0.875 RPM ratio (pull-down/input).
Next, “GATGATTGTTCTCCCAGCTGATGAATTGTTTTAGTCGAGTAAACAAATTTTCCTAATCTTTCTGTTCAAGCGCCATCTAC”: 1.44 RPM ratio (pull-down/input); “GATGATTGTTCTCCCAGCTGATGAATTTTGGATGTCGAGTAAACAAATTTTCCTAATCTTTCTGTTCAAGCGCCATCTAC”: 0.849 RPM ratio (pull-down/input); “GATGATTGTTCTCCCAGCTGATGAATTTCTGCATTCGAGTAAACAAATTTTCCTAATCTTTCTGTTCAAGCGCCATCTAC”: 1.35 RPM ratio (pull-down/input).
Take “GATGATTGTTCTCCCAGCTGATGAATTATTGGCTTCGAGTAAACAAATTTTCCTAATCTTTCTGTTCAAGCGCCATCTAC”: the binding signal is 1.1 RPM ratio (pull-down/input).
As for “GATGATTGTTCTCCCAGCTGATGAATTCTTTGTATCGAGTAAACAAATTTTCCTAATCTTTCTGTTCAAGCGCCATCTAC”, the binding signal was 1.21 RPM ratio (pull-down/input).
For the sequence “GATGATTGTTCTCCCAGCTGATGAATTTGTGTCGTCGAGTAAACAAATTTTCCTAATCTTTCTGTTCAAGCGCCATCTAC”, the binding signal is 1.23 RPM ratio (pull-down/input).
Next, “GATGATTGTTCTCCCAGCTGATGAATTGTTTGCGTCGAGTAAACAAATTTTCCTAATCTTTCTGTTCAAGCGCCATCTAC”: 2.27 RPM ratio (pull-down/input); “GATGATTGTTCTCCCAGCTGATGAATTCATCTTGTCGAGTAAACAAATTTTCCTAATCTTTCTGTTCAAGCGCCATCTAC”: 0.898 RPM ratio (pull-down/input).
As for “GATGATTGTTCTCCCAGCTGATGAATTAGATTTCTCGAGTAAACAAATTTTCCTAATCTTTCTGTTCAAGCGCCATCTAC”, the binding signal is 0.85 RPM ratio (pull-down/input).
As to “GATGATTGTTCTCCCAGCTGATGAATTACCAACATCGAGTAAACAAATTTTCCTAATCTTTCTGTTCAAGCGCCATCTAC”, the binding signal was 1.94 RPM ratio (pull-down/input).
As for “GATGATTGTTCTCCCAGCTGATGAATTATGTCGCTCGAGTAAACAAATTTTCCTAATCTTTCTGTTCAAGCGCCATCTAC”, the binding signal was 1.01 RPM ratio (pull-down/input).
In the case of “GATGATTGTTCTCCCAGCTGATGAATTGTGTGTATCGAGTAAACAAATTTTCCTAATCTTTCTGTTCAAGCGCCATCTAC”, the binding signal was 1.92 RPM ratio (pull-down/input).
“GATGATTGTTCTCCCAGCTGATGAATTTATTCTGTCGAGTAAACAAATTTTCCTAATCTTTCTGTTCAAGCGCCATCTAC”: the binding signal is 1.12 RPM ratio (pull-down/input).
Take “GATGATTGTTCTCCCAGCTGATGAATTTCAATAATCGAGTAAACAAATTTTCCTAATCTTTCTGTTCAAGCGCCATCTAC”: the binding signal is 1.31 RPM ratio (pull-down/input).
In the case of “GATGATTGTTCTCCCAGCTGATGAATTTATTTCTTCGAGTAAACAAATTTTCCTAATCTTTCTGTTCAAGCGCCATCTAC”, the binding signal is 1.29 RPM ratio (pull-down/input).
Regarding “GATGATTGTTCTCCCAGCTGATGAATTATAATCTTCGAGTAAACAAATTTTCCTAATCTTTCTGTTCAAGCGCCATCTAC”, the binding signal was 0.909 RPM ratio (pull-down/input).
Take “GATGATTGTTCTCCCAGCTGATGAATTTCTGTGGTCGAGTAAACAAATTTTCCTAATCTTTCTGTTCAAGCGCCATCTAC”: the binding signal was 0.924 RPM ratio (pull-down/input).
To “GATGATTGTTCTCCCAGCTGATGAATTCCAAGTATCGAGTAAACAAATTTTCCTAATCTTTCTGTTCAAGCGCCATCTAC” belongs 0.949 RPM ratio (pull-down/input).
To “GATGATTGTTCTCCCAGCTGATGAATTCTTTATTTCGAGTAAACAAATTTTCCTAATCTTTCTGTTCAAGCGCCATCTAC” belongs 1.03 RPM ratio (pull-down/input); to “GATGATTGTTCTCCCAGCTGATGAATTCGCGCAGTCGAGTAAACAAATTTTCCTAATCTTTCTGTTCAAGCGCCATCTAC”, 0.818 RPM ratio (pull-down/input); to “GATGATTGTTCTCCCAGCTGATGAATTGACAATATCGAGTAAACAAATTTTCCTAATCTTTCTGTTCAAGCGCCATCTAC”, 1.86 RPM ratio (pull-down/input).
Consider “GATGATTGTTCTCCCAGCTGATGAATTTGTTCTGTCGAGTAAACAAATTTTCCTAATCTTTCTGTTCAAGCGCCATCTAC”, for which the binding signal is 1.07 RPM ratio (pull-down/input).
As for “GATGATTGTTCTCCCAGCTGATGAATTGCCTAAGTCGAGTAAACAAATTTTCCTAATCTTTCTGTTCAAGCGCCATCTAC”, the binding signal is 0.889 RPM ratio (pull-down/input).
In the case of “GATGATTGTTCTCCCAGCTGATGAATTTCTTTGTTCGAGTAAACAAATTTTCCTAATCTTTCTGTTCAAGCGCCATCTAC”, the binding signal is 0.994 RPM ratio (pull-down/input).
Next, “GATGATTGTTCTCCCAGCTGATGAATTACCGGGCTCGAGTAAACAAATTTTCCTAATCTTTCTGTTCAAGCGCCATCTAC”: 0.841 RPM ratio (pull-down/input); “GATGATTGTTCTCCCAGCTGATGAATTGATTGTTTCGAGTAAACAAATTTTCCTAATCTTTCTGTTCAAGCGCCATCTAC”: 1.61 RPM ratio (pull-down/input); “GATGATTGTTCTCCCAGCTGATGAATTGTGGTTATCGAGTAAACAAATTTTCCTAATCTTTCTGTTCAAGCGCCATCTAC”: 1.27 RPM ratio (pull-down/input).
On to “GATGATTGTTCTCCCAGCTGATGAATTTATCGTATCGAGTAAACAAATTTTCCTAATCTTTCTGTTCAAGCGCCATCTAC”, for which the binding signal was 1.22 RPM ratio (pull-down/input).
On to “GATGATTGTTCTCCCAGCTGATGAATTGGTATTATCGAGTAAACAAATTTTCCTAATCTTTCTGTTCAAGCGCCATCTAC”, for which the binding signal was 1.9 RPM ratio (pull-down/input).
